According to PubChem BioAssay (NCATS):
Records with an inconclusive call do not appear. Calls of active or inactive are those of the source. Unless noted, the call rests on the fitted dose curve; in most records, active means well fitted curve in either direction with a large enough effect (not every such curve was filed as active); inconclusive means small, poorly fitted or top-dose-only effect, or another doubt; inactive means flat fitted curve, though single readings scatter.

Key:
[1] = biological target: Lysosomal acid glucosylceramidase (Homo sapiens) (UniProt P04062); assay: Glucocerebrosidase-p2 (AID 348; in the data active means potency below about 10 µM; further: potency means the concentration at half of the fitted maximal effect); details: purified GBA, blue fluorogenic substrate, 40 min
In short: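 Compounds titrated from 0.6 nM upwards against 0.2 nM enzyme in pH 5.9 citric acid/KH2PO4, taurocholate, tween-20; blue fluorogenic substrate 80 uM, 40 min room temperature, stopped and read Ex 365/Em 440 for AC50.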

[2] = AP1 Signaling Pathway (AID 357); details: ME-180 AP-1-bla reporter, EGF-induced, beta-lactamase ratio, 5 h; at 7.69 µM (top of the series) unless noted;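 further: ME-180 reporter cells stimulated with EGF at its EC50 level; on the % scale 0 is the no-effect control and ±100 the full control effect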
In short: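 In this screen, ME-180 cells in Opti-MEM with 0.5% dialyzed FBS received EC50 EGF and compound titrations for 5 h. AP-1 reporter beta-lactamase was detected via CCF4 ratio, giving AC50 for positive and negative modulators.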

[3] = biological target: Cytochrome P450 1A2 (Homo sapiens) (UniProt P05177); assay: p450-cyp1a2 (AID 410; calls by dose curve; further: potency means the concentration at half of the fitted maximal effect;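 on activity change, negative = inhibition: -100% = full effect of reference inhibitor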); details: recombinant CYP1A2, luciferin-ME demethylation, luminescence; series mostly up to 11.4 µM
In short: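 Human CYP1A2 (20nM) demethylated Luciferin-ME at its Km (100uM) in 100mM KPO4. After 10 min compound preincubation, NADPH regeneration ran the reaction 60 min at room temperature. Luciferin was read by luminescence, normalized to 57 uM furafylline.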

[4] = Stat Signaling Pathway (AID 446); details: ME-180 SIE beta-lactamase reporter, IL-6 stimulated, 5 h; at 7.69 µM (top of the series) unless noted;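 further: ME-180 cervical cancer cells given 40 pM IL-6 alongside compound; SIE-controlled beta-lactamase reporter measured as 460/530 nm FRET emission ratio; on the % scale 0 is the no-effect control and ±100 the full control effect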
In short: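 Screening format detects activators and inhibitors alike: ME-180 SIE-bla cells stimulated at 40 pM IL-6 for 5 hrs with compound, then dual-emission beta-lactamase read at 405 nm excitation.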

[5] = biological target: Glucocorticoid receptor (Homo sapiens) (UniProt P04150); assay: GR-GFP Redistribution (AID 450;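 active means compounds whose dose series gives a full or clear partial fitted curve of increased nuclear translocation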; further: potency means the concentration at half of the fitted maximal effect); details: U2OS GR-GFP nuclear translocation, laser cytometry, 2 h
[6] = biological target: Glucocorticoid receptor (Homo sapiens) (UniProt P04150); assay: GR-EFC Redistribution (AID 451; calls by dose curve; further: potency means the concentration at half of the fitted maximal effect); details: CHO-K1 GR-EFC translocation, beta-gal luminescence, 2 h
In short: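 CHO-K1 cells expressing nuclear EA and GR-ED fragments of b-gal; compounds titrated up to 46 uM final, 2 h at 37 C. GR nuclear translocation read as complemented b-gal luminescence after 1 h RT detection.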

[7] = biological target: Mitogen-activated protein kinase 10 (Mus musculus) (UniProt Q61831); assay: JNK3 AlphaScreen Assay (AID 530); details: JNK3 lysate, c-Jun phosphorylation; series mostly up to 11.4 µM;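 further: kinase came from lysate of stimulated human HepG2 cells; signal reports phosphorylation of biotinylated GST-cJun 1-79 at Ser73 with 10 µM ATP; on the % scale 0 is the no-effect control and ±100 the full control effect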
In short: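 qHTS format: compounds tested as titrations against IL-1beta/TNF-alpha-activated HepG2 lysate JNK3 with biotin-GST-cJun substrate and 10 uM ATP at room temperature. Loss of anti-phospho-cJun AlphaScreen signal indicates inhibition.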

[8] = biological target: 3',5'-cyclic-AMP phosphodiesterase 4B (Homo sapiens) (UniProt Q07343); assay: qHTS Assay for Inhibitors of PDE-IV (AID 607; active means well fitted activation curve with a large enough effect in the main read-out, with a control signal flat, not every such curve was filed as active; further: % of control where 0% means no effect); details: HEK293 ACTOne CNG channel cells, membrane potential fluorescence; series mostly up to 22.9 µM
In short: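 The readout is membrane depolarisation from a cAMP-sensing CNG channel, detected with a potential dye at ex 535/em 590. Cells were HEK293-derived (endogenous PDE-IV) at 1000 cells/well, titrated up to 22.9 uM final.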

[9] = biological target: Cytochrome P450 3A4 (Homo sapiens) (UniProt P08684); assay: qHTS Assay for Inhibitors and Substrates of Cytochrome P450 3A4 (AID 884; active means well fitted curve in the direction sought with a large enough effect; an effect the other way counts as inactive or inconclusive; further: potency means the concentration at half of the fitted maximal effect; nearly all actives have a fitted effect of over 50% in size); details: recombinant CYP3A4, Luciferin-PPXE luminescence; series mostly up to 57.1 µM
In short: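 20 nM human CYP3A4 with 25 uM Luciferin-PPXE (at KM) in 200 mM KPO4, preincubated 10 min with compound; NADPH regeneration started a 60 min RT reaction. Luciferin detected by luminescence, normalized to 57 uM ketoconazole as full inhibition.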

[10] = biological target: Cytochrome P450 3A4 (Homo sapiens) (UniProt P08684); assay: qHTS Assay for Activators of Cytochrome P450 3A4 (AID 885; active means well fitted curve in the direction sought with a large enough effect; an effect the other way counts as inactive or inconclusive; further: nearly all actives have a fitted effect of over 65% in size); details: recombinant CYP3A4, Luciferin-PPXE luminescence, 60 min; series mostly up to 11.4 µM
In short: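 Steps: enzyme/substrate mix dispensed; compound added, 10 min RT; NADPH regeneration solution added, 60 min RT; luciferin detection buffer stops reaction; 20 min later luminescence measured.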

[11] = biological target: Cytochrome P450 2C19 (Homo sapiens) (UniProt P33261); assay: qHTS Assay for Inhibitors and Substrates of Cytochrome P450 2C19 (AID 899; active means well fitted curve in the direction sought with a large enough effect; an effect the other way counts as inactive or inconclusive; further: potency means the concentration at half of the fitted maximal effect; nearly all actives have a fitted effect of over 60% in size); details: recombinant CYP2C19, luciferin-H EGE luminescence; series mostly up to 11.4 µM
In short: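 Signal comes from luciferase acting on luciferin released by CYP2C19-mediated hydroxylation of Luciferin-H EGE, 10uM (KM). Assay mix: 5nM enzyme, 50mM KPO4; 60 min at 37C with NADPH regeneration. Data normalized against 57uM ketoconazole.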

[12] = biological target: Cytochrome P450 2D6 (Homo sapiens) (UniProt P10635); assay: qHTS Assay for Inhibitors and Substrates of Cytochrome P450 2D6 (AID 891; active means well fitted curve in the direction sought with a large enough effect; an effect the other way counts as inactive or inconclusive; further: potency means the concentration at half of the fitted maximal effect; nearly all actives have a fitted effect of over 60% in size); details: recombinant CYP2D6, luciferin-ME EGE luminescence; series mostly up to 11.4 µM
In short: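 Human CYP2D6 (5 nM) with 30 uM Luciferin-ME EGE (at Km) in 100 mM KPO4, compound preincubated 10 min, then NADPH regeneration system for 60 min at room temperature. Luciferin read by luminescence; normalized to 1.43 uM quinidine.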

[13] = biological target: Cytochrome P450 2C9 (Homo sapiens) (UniProt P11712); assay: qHTS Assay for Inhibitors and Substrates of Cytochrome P450 2C9 (AID 883; active means well fitted curve in the direction sought with a large enough effect; an effect the other way counts as inactive or inconclusive; further: potency means the concentration at half of the fitted maximal effect; nearly all actives have a fitted effect of over 60% in size); details: recombinant CYP2C9, luciferin-H luminescence, 60 min; series mostly up to 11.4 µM
In short: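 Signal: luciferase luminescence reporting luciferin produced by CYP2C9. Conditions: 10nM enzyme, Luciferin-H 100uM at KM, 25mM KPO4, 37C, 60 min NADPH-driven reaction. Reference: 57uM sulphaphenazole as 100% inhibition.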

3',5'-cyclic-AMP phosphodiesterase 4B (Homo sapiens), sequence (Q07343 whole entry, looked up): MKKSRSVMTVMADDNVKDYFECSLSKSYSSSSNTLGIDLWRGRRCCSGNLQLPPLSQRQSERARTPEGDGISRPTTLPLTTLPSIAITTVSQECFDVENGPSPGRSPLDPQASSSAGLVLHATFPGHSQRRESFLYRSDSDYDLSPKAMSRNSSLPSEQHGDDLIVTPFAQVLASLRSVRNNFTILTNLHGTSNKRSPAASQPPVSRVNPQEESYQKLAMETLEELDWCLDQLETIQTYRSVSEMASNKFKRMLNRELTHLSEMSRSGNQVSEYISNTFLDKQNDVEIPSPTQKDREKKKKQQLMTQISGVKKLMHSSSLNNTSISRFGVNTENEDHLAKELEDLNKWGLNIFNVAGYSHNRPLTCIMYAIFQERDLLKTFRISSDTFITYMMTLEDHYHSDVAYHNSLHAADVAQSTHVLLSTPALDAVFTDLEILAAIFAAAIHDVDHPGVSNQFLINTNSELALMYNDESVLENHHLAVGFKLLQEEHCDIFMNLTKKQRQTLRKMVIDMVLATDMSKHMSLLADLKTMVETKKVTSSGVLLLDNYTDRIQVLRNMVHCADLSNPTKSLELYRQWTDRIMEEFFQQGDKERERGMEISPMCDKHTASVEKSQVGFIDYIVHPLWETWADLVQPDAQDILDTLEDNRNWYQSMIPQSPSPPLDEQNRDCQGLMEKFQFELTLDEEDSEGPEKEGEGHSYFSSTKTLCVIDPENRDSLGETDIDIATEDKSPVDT
Cytochrome P450 3A4 (Homo sapiens), sequence (P08684 whole entry, looked up): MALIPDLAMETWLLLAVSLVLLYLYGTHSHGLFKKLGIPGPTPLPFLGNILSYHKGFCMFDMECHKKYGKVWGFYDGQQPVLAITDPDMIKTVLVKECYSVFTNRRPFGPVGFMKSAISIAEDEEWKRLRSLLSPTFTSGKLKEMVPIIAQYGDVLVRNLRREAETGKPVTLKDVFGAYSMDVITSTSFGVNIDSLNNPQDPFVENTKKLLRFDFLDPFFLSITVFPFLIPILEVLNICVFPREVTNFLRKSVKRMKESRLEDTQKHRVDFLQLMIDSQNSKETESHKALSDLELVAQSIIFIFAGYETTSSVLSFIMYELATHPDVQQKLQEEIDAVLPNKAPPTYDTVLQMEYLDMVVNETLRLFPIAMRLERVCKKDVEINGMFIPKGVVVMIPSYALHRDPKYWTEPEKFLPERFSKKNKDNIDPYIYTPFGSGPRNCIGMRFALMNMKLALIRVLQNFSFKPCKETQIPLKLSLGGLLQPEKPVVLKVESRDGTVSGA
Cytochrome P450 2C19 (Homo sapiens), sequence (P33261 whole entry, looked up): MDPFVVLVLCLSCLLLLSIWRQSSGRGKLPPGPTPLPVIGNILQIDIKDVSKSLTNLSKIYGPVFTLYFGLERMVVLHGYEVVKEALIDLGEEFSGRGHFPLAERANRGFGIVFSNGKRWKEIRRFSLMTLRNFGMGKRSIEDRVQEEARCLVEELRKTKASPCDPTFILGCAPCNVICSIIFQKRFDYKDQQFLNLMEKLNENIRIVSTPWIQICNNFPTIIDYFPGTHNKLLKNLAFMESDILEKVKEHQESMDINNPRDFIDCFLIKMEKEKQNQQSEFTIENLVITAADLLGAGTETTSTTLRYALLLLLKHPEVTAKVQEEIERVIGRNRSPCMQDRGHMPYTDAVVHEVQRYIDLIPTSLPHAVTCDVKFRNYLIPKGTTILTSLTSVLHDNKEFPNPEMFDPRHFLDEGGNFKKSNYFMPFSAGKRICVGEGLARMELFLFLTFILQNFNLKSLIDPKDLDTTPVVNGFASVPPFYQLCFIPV
Lysosomal acid glucosylceramidase (Homo sapiens), sequence (P04062 whole entry, looked up): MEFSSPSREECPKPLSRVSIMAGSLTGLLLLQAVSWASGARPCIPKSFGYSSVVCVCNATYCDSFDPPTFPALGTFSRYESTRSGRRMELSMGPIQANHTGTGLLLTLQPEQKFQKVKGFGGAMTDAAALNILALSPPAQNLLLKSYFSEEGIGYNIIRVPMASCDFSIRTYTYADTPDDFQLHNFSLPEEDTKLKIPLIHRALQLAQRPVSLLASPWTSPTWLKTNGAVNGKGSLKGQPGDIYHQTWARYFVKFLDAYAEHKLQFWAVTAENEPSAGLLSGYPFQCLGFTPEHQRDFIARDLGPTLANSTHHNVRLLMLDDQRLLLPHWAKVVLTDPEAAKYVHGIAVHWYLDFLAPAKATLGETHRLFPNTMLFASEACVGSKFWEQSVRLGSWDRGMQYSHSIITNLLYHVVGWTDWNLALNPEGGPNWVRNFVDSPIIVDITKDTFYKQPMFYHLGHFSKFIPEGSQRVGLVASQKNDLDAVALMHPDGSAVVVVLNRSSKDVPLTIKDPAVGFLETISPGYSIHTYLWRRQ
Cytochrome P450 2D6 (Homo sapiens), sequence (P10635 whole entry, looked up): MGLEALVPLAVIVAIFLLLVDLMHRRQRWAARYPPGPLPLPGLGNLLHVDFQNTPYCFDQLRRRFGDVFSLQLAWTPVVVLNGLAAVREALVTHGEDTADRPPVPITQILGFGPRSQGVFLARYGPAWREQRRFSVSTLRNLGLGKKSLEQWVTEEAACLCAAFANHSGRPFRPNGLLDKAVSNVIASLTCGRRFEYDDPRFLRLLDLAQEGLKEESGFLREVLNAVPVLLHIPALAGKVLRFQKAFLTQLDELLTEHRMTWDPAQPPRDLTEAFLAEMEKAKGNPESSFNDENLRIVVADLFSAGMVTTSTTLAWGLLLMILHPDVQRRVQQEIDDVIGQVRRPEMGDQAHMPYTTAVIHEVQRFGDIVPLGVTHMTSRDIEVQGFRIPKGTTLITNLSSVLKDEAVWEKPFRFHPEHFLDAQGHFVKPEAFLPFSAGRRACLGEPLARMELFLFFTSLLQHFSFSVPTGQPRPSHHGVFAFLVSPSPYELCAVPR
Cytochrome P450 1A2 (Homo sapiens), sequence (P05177 whole entry, looked up): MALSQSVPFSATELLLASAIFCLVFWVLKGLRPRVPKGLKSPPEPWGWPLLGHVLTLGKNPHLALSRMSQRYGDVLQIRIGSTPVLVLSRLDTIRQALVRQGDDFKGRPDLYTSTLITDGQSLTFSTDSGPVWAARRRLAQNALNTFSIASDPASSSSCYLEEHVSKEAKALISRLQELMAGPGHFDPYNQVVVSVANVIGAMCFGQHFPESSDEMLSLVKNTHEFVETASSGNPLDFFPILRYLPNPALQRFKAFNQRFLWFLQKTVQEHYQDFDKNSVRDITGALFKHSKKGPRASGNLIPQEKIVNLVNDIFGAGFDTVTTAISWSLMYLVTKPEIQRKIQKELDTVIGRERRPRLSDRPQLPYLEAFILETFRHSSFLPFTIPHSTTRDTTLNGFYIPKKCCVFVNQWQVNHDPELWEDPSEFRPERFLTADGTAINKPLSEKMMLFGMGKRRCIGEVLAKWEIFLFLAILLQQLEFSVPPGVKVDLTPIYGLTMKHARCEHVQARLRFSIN
Glucocorticoid receptor (Homo sapiens), sequence (P04150 whole entry, looked up, the tested form may be a part): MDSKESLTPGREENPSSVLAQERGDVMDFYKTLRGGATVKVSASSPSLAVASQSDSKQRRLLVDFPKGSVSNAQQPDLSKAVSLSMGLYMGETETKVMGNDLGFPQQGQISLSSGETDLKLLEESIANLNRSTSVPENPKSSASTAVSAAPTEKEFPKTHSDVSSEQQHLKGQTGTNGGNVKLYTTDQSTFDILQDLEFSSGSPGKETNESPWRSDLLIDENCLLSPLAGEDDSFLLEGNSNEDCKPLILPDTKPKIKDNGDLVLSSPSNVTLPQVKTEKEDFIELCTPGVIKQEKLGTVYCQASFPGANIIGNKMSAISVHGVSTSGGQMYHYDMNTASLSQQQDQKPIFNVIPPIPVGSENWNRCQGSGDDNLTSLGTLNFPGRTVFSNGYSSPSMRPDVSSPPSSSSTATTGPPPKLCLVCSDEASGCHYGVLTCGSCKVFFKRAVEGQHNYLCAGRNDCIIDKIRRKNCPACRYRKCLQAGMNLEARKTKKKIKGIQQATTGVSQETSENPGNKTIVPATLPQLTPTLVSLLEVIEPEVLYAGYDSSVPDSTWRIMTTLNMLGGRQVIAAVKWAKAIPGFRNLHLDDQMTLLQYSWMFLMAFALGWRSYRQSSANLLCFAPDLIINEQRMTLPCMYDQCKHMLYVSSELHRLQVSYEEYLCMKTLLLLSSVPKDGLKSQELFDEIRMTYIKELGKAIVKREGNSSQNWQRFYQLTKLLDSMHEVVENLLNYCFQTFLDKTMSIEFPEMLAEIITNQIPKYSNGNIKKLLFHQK
Cytochrome P450 2C9 (Homo sapiens), sequence (P11712 whole entry, looked up): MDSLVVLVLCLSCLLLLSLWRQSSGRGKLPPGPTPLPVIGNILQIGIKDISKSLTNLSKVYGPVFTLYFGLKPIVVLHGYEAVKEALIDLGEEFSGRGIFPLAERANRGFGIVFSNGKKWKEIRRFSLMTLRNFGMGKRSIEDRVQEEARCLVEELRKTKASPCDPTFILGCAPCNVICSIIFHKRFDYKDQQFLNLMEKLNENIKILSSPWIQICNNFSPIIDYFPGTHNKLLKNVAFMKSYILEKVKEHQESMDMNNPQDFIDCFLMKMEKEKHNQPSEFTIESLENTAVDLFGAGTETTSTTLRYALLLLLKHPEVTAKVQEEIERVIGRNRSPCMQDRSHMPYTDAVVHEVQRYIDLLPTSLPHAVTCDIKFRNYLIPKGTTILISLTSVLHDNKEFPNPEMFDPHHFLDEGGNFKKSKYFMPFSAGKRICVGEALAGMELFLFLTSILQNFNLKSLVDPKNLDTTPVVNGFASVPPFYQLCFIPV

c1ccc2sc(SCSc3nc4ccccc4s3)nc2c1
active: Potency [3] 3.98 µM | Potency [9] 3.16 µM | Potency [11] 1.26 µM
inactive: Potency [1] > 11.4 µM | activity change, negative = inhibition [2] -1.38% | activity, negative = inhibition [4] 2.46% | Potency [5] > 46 µM | Potency [6] > 9.22 µM | Potency [7] | Potency [8] | Potency [10]

CCN(Cc1cc(Cl)cc(C)c1O)Cc1c(O)ccc2ccccc12
active: Potency [3] 1 µM | Potency [12] 1.26 µM | Potency [11] 1.26 µM
inactive: Potency [1] > 11.4 µM | activity change, negative = inhibition [2] -8.15% | activity, negative = inhibition [4] 1.25% | Potency [5] > 46 µM | Potency [6] > 9.22 µM | Potency [7] | Potency [8]

N/N=C1/c2ccccc2N[C@H]1OC(=O)Nc1ccccc1
inactive: Potency [1] > 11.4 µM | activity change, negative = inhibition [2] -4.61% | activity, negative = inhibition [4] -9.98% | Potency [5] > 46 µM | Potency [6] > 9.22 µM | Potency [7] | Potency [8]
active: Potency [3] 0.501 µM | Potency [12] 3.16 µM

O=C(O)/C(=C\c1ccncc1)c1cccc2ccccc12
inactive: Potency [1] > 11.4 µM | activity change, negative = inhibition [2] -1.57% | activity, negative = inhibition [4] 7.21% | Potency [5] > 46 µM | Potency [6] > 9.22 µM | Potency [7] | Potency [8]
active: Potency [3] 3.98 µM | Potency [11] 2.51 µM

Cc1cc(Cl)nc2ccc(Cc3ccc4nc(Cl)cc(C)c4c3)cc12
active: Potency [9] 3.16 µM | Potency [11] 0.501 µM
inactive: Potency [1] > 11.4 µM | activity change, negative = inhibition [2] -7.81% | activity change, negative = inhibition [3] -13.2% [at 2.29 µM] | activity, negative = inhibition [4] -4.37% | Potency [5] > 46 µM | Potency [6] > 9.22 µM | Potency [7] | Potency [8] | Potency [10]

Oc1ccc2ccccc2c1Cc1c(O)ccc2ccccc12
active: Potency [3] 3.98 µM | Potency [13] 2 µM | Potency [11] 0.316 µM
inactive: Potency [1] > 11.4 µM | activity change, negative = inhibition [2] 0.512% | activity, negative = inhibition [4] -5.79% | Potency [5] > 46 µM | Potency [6] > 9.22 µM | Potency [7] | Potency [8]

N=c1sc2ccccc2n1CCS (tested in a mixture with another compound)
active: Potency [1] 4.5 µM | Potency [3] 1 µM | Potency [12] 0.316 µM | Potency [11] 1.58 µM
inactive: activity change, negative = inhibition [2] 6.12% | activity, negative = inhibition [4] -20% | Potency [5] > 46 µM | Potency [6] > 9.22 µM | Potency [7] | Potency [8] | Potency [10]

CN(C)CC(C)(C)CN1c2ccccc2Sc2ccccc21
inactive: Potency [1] > 11.4 µM | activity change, negative = inhibition [2] 24% | Potency [3] | activity, negative = inhibition [4] 0.898% | Potency [5] > 46 µM | Potency [6] > 9.22 µM | Potency [7] | Potency [8] | Potency [10]
active: Potency [12] 0.199 µM

Cc1ccc(C2=Nc3ccccc3S[C@@H](c3cccc([N+](=O)[O-])c3)C2)cc1
inactive: Potency [1] > 11.4 µM | activity change, negative = inhibition [2] -7.9% | activity, negative = inhibition [4] -8.15% | Potency [5] > 46 µM | Potency [6] > 9.22 µM | Potency [7] | Potency [8] | Potency [10]
active: Potency [3] 2 µM | Potency [9] 3.98 µM | Potency [11] 3.98 µM

Cn1ncc2c(Nc3cccc(Cl)c3)nc(Nc3cccc(Cl)c3)nc21
active: Potency [1] 7.36 µM | Potency [3] 3.98 µM
inactive: activity change, negative = inhibition [2] -0.941% | activity, negative = inhibition [4] 4.09% | Potency [5] > 46 µM | Potency [6] > 9.22 µM | Potency [7] | Potency [8] | Potency [10]

O=C(c1ccccc1)[C@H](Nc1ccc2ccccc2c1)c1ccccc1
inactive: Potency [1] > 11.4 µM | activity change, negative = inhibition [2] 23.6% | activity, negative = inhibition [4] -0.0129% | Potency [5] > 46 µM | Potency [6] > 9.22 µM | Potency [7] | Potency [8] | Potency [10]
active: Potency [3] 0.794 µM | Potency [9] 3.16 µM

CN1CCc2ccccc2[C@@H]1Cc1ccccc1NC(=O)c1sc2ccccc2c1Cl
active: Potency [3] 5.01 µM | Potency [9] 1.58 µM | Potency [12] 0.0794 µM | Potency [11] 2.51 µM
inactive: Potency [1] > 11.4 µM | activity change, negative = inhibition [2] -4.19% | activity, negative = inhibition [4] 4.41% | Potency [5] > 46 µM | Potency [6] > 9.22 µM | Potency [7] | Potency [8]

CN(Cc1cccc2ccccc12)Cc1cccc2ccccc12
inactive: Potency [1] > 11.4 µM | activity change, negative = inhibition [2] 6.28% | activity, negative = inhibition [4] -2.17% | Potency [5] > 46 µM | Potency [6] > 9.22 µM | Potency [7] | Potency [8]
active: Potency [3] 3.16 µM | Potency [12] 0.398 µM | Potency [11] 1.58 µM

Cc1ccc(S(=O)(=O)O[C@H]2C[C@@H](C(C)(C)C)CC[C@@H]2c2ccccc2)cc1
inactive: Potency [1] > 11.4 µM | activity change, negative = inhibition [2] 7.67% | activity change, negative = inhibition [3] -22.8% [at 2.29 µM] | activity, negative = inhibition [4] 4.83% | Potency [5] > 46 µM | Potency [6] > 9.22 µM | Potency [7] | Potency [8] | Potency [10]
active: Potency [11] 3.16 µM
